Experimental data as given in PubChem BioAssay (NCATS).
Where “and” joins values, the source holds several entries; their conditions need not be identical. Equal entries are not always repeated. Inconclusive results are not listed. A number with no mark means an inactive call. Calls of active or inactive are those of the source. The call rests on the fitted dose curve; in most records, active means well fitted activation curve with a large enough effect; inconclusive means small, poorly fitted or top-dose-only effect; inactive means no such curve, though single readings can be large or run the other way. Residues, ends and D or L forms follow the SMILES beside them.

Each compound was assayed against Cellular tumor antigen p53 (Homo sapiens) (UniProt P04637) (assay: Primary qHTS for small molecule compounds that upregulate eGFP-tagged delta133p53alpha (in N-terminal) cells. (AID 2060322; further: nearly all actives have a fitted effect of over 75% in size;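 on activation: series mostly up to about 56 µM; 0% = DMSO vehicle and 100% = reference activator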)). Settings: NCI-H358 eGFP-delta133p53alpha fluorescence, 24 h; activation: stronger effect = higher value.
Method in brief: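 NCI-H358 cells pre-induced 24 h with 10 ng/ml doxycycline to express N-terminal eGFP-delta133p53alpha, then dosed 24 h at 37C without doxycycline; fixed, Hoechst-stained, GFP intensity by laser scanning cytometry, normalized to DMSO (0%) and 57.5 uM 5-azacytidine (100%).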
Potency means the concentration at half of the fitted maximal effect.

Chain of Cellular tumor antigen p53 (Homo sapiens) (P04637 whole entry, looked up): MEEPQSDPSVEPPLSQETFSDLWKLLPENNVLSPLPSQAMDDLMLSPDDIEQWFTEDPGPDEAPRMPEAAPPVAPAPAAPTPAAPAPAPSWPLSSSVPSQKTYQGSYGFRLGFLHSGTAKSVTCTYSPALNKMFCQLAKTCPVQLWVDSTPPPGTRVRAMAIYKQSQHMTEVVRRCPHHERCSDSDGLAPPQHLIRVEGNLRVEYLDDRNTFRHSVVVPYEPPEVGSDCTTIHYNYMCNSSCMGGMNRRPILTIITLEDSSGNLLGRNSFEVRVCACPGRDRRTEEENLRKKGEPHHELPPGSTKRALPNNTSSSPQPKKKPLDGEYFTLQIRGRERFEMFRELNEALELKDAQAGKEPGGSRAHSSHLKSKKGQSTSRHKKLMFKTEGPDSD

Going from `CC(=O)Oc1cccc(C)c1` to `Cc1ccc(C(C)C)c(O)c1`, the activation rises from -28.8% to -8.47%.

Going from `C/C(=N/NC(=O)c1ccncc1)C(=O)O` to `COC(=O)c1ccc(NC(C)=O)cc1OC`, the activation falls from 7.34% to -12.6%.

Going from `O=C(CCCCC(=O)Nc1c(I)cc(I)c(C(=O)O)c1I)Nc1c(I)cc(I)c(C(=O)O)c1I` to `CC(=O)N[C@@H](CO)C(=O)N[C@@H](CC(=O)O)C(=O)N[C@@H](CCCCN)C(=O)N1CCC[C@H]1C(=O)O` (Ac-SDKP-OH), the activation falls from 2.82% to -24.3%.

Going from `NC1CCN(c2cccc(Cl)n2)CC1` to `CCOC(=O)N1CCN([N+]([O-])=NOc2ccc([N+](=O)[O-])cc2C#N)CC1`, the activation rises from -10.7% to 12.2%.

Compared with `CN(C)CCOC1=Cc2ccccc2Sc2ccc(Cl)cc21`, `CN1CCCCC1CCN1c2ccccc2Sc2ccc(S(C)=O)cc21` (stereo not given) is lower in activation: 2.51% for the first, -3.95% for the second.

Compared with `COc1ccccc1OCC(O)CO` (stereo not given), `CC(C)Cc1ccc(CC(=O)O)cc1` is lower in activation: -10.9% for the first, -36.8% for the second.

Compared with `CC=C(C(=CC)c1ccc(O)cc1)c1ccc(O)cc1`, `Nc1c(CC(=O)O)cccc1C(=O)c1ccc(Br)cc1` is higher in activation: -4.09% for the first, -3.95% for the second.

Going from `CCCc1c(OCCCCc2nn[nH]n2)ccc(C(C)=O)c1O` to `CCN(CC)CCOC(=O)C(Cc1cccc2ccccc12)CC1CCCO1` (stereo not given), the activation rises from -2.82% to -0.837%.

Compared with `O=C(O)c1cc(=O)c2ccccc2o1`, `Cc1c(NC(C)C)c(=O)n(-c2ccccc2)n1C` is higher in activation: 2.51% for the first, 11.7% for the second.

First: NC(=O)NC1NC(=O)NC1=O (stereo not given)
Second: CCC=CC[C@H]1C(=O)CC[C@@H]1CC(=O)OC
The activation of the first is lower: -17.5% for the first, 10.3% for the second.

`Cc1ccc2c(Cl)cc(Cl)c(O)c2n1` and `COc1ccc2nc(SCc3ncc(C)c(OC)c3C)[nH]c2c1` are the same in activation: 7.34% for the first, 7.34% for the second.

Compared with `CCC(Sc1nnc2c(n1)[nH]c1ccccc12)C(=O)N1c2ccccc2Sc2ccccc21` (stereo not given), `C[C@@H]1CN(CCCn2c3ccccc3c3ccccc32)C[C@H](C)N1` is higher in activation: 12.3% for the first, 16.4% for the second.

First: Cn1cc[nH]c1=S
Second: CCCCNC(=O)NS(=O)(=O)c1ccc(N)cc1
The activation of the first is higher: -1.69% for the first, -14.2% for the second.

First: O=C1c2cccc(O)c2C(=O)c2c(O)cccc21
Second: CC1(C)S[C@@H]2[C@H](NC(=O)C(c3ccccc3)S(=O)(=O)O)C(=O)N2[C@H]1C(=O)O (stereo not given in full)
The activation of the first is lower: -22.6% for the first, -13% for the second.

First: C[C@@H]1O[C@@H](OC[C@H]2O[C@@H](Oc3c(-c4ccc(O)c(O)c4)oc4cc(O)cc(O)c4c3=O)[C@H](O)[C@@H](O)[C@@H]2O)[C@H](O)[C@H](O)[C@H]1O
Second: C[C@@H]1CC=CC=CC=CC=C[C@@H](O[C@@H]2O[C@H](C)[C@@H](O)[C@H](N)[C@H]2O)C[C@@H]2O[C@](O)(C[C@@H](O)C[C@@H]3O[C@@H]3C=CC(=O)O1)C[C@H](O)[C@@H]2C(=O)O
The activation of the first is lower: -29.9% for the first, -2.86% for the second.

Going from `CC(=O)N1CCN(c2ccc(OCc3nn(C)c(C)c3-c3cccc4c(CCCOc5cc(C)c(Cl)c(C)c5)c(C(=O)O)n(Cc5cccnc5)c34)cc2)CC1` to `COc1ccc(C(=O)N2CCN(CC(=O)N3CCOCC3)CC2)cc1`, the activation rises from -5.22% to 3.95%.

First: O=C(CO)[C@@H](O)[C@H](O)[C@@H](O)CO
Second: CC(=O)O[C@]1(C(C)=O)CC[C@H]2[C@@H]3C=C(Cl)C4=CC(=O)CC[C@]4(C)[C@H]3CC[C@@]21C
The activation of the first is lower: -15.9% for the first, -6.69% for the second.

Going from `COc1cc(C)c(Cc2cnc(N)nc2N)cc1OC` to `NNc1nnc(NN)c2ccccc12`, the activation falls from -6.69% to -35.1%.

With `COC(=O)N[C@H](C(=O)N[C@@H](Cc1ccccc1)[C@@H](O)CN(Cc1ccc(-c2ccccn2)cc1)NC(=O)[C@@H](NC(=O)OC)C(C)(C)C)C(C)(C)C` the activation was -2.82% and 23.4%.
`C=CCc1cc(OC)c(O)c(C(=O)NCCO)c1` was tested, and the activation was -4.18% and -21%.

With `CC(C)(O)Cn1c(NC(=O)c2ccc(-c3cn[nH]c3)s2)nc2cc(CN3CCOCC3)ccc21` the Potency was 3.85 µM (active).
For `Nc1ccccc1N`, the Potency was 17.8 µM (active).
